# From PubChem BioAssay AID687014 (The Scripps Research Institute Molecular Screening Center, 2013)
# The campaign covered roughly 370,000 compounds. About 6,800 (1.8%) were called active.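 Rule for the calls: active = activation above a cutoff set at the mean of all screened compounds plus 3 SD (cut at about 10% in these data); inactive = the rest.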 The list comes from a sample in which actives are over-represented; it also holds similar structures and randomly drawn compounds.
# Test system: Nuclear hormone receptor DAF-12 (Heterodera glycines), GAL4 fusion
# Assay: hgDAF-12 GAL4 fusion reporter activation – cell-based, luminescence, HEK293, UAS-luciferase, primary screen (AID 687014);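 note: 0% = DMSO wells and 100% = sodium butyrate wells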
# Conditions: HEK293 GAL4-hgDAF12 UAS-luciferase reporter, agonist luminescence; at 6.8 µM; hits give high values; normalized to butyrate control
row,SMILES,activation
1,COc1ccc(C(=O)/C=C/c2ccc(-c3ccccc3)cc2)cc1CSCC(=O)O,-3.73% (inactive)
2,O=C(NCC1CC1)c1onc(CSc2ccccc2)c1C(=O)NCC1CC1,1.09% (inactive)
3,COC(=O)C1=C(C)N(Cc2cccc(C(F)(F)F)c2)C(=NCc2ccccc2)NC1c1ccc(Cl)cc1 (stereo not drawn),4.18% (inactive)
4,CCCCSc1nnc(-c2ccc(C)cc2)o1,8.59% (inactive)
5,COc1ccc(Cn2cc(CN3[C@@H](CC(C)C)COc4cc(Br)ccc4S3(=O)=O)nn2)cc1,2.35% (inactive)
6,COc1ccccc1/C=N/N1CCN(Cc2ccccc2Cl)CC1,3.82% (inactive)
7,O=C(Nc1ccccc1)Nc1nc2ccccc2s1,26.4% (active)
8,O=C(CCCCCn1c(=O)[nH]c2ccccc2c1=O)NCCc1c[nH]c2ccccc12,-0.27% (inactive)
9,CCN1CCC(=NNC(=O)c2ccc(C)c([N+](=O)[O-])c2)CC1,-0.03% (inactive)
10,O=C(NCc1ccccc1Cl)c1ccc2c(=O)n(CC3CCCO3)c(=S)[nH]c2c1 (stereo not drawn),1.69% (inactive)
11,CC(C)c1cc(C(N)=O)c(NC(=O)c2cccc(COc3ccc(Br)cc3)c2)s1,16.6% (active)
12,COC(=O)CCC(=O)N1CCCC(CO)(Cc2ccccc2)C1 (stereo not drawn),11.1% (active)
13,CCCNC(=O)C1CC(=O)N(c2ccc(OCc3ccccc3)cc2)C1 (stereo not drawn),11% (active)
14,Cc1cc(-c2ccccc2)n2nc(C)c(-c3ccccc3)c2n1,0.2% (inactive)
15,CCn1c(SCC(C)=O)nc2sc3c(c2c1=O)CCCC3,-0.6% (inactive)
16,COC(=O)[C@]12C[C@H](CC(=O)NCCc3ccccc3OC)C(=O)N(Cc3ccco3)C1=C[C@H](C(C)C)O[C@@H]2C1CC1,1.21% (inactive)
17,CN(C)C(CNC(=O)c1cc2ccccc2o1)c1ccccc1 (stereo not drawn),0.25% (inactive)
18,O=C(c1cnn2ccccc12)N1CCc2ccccc21,16.5% (active)
19,COc1ccc2nc3n(c(=O)c2c1)-c1ccc(Cl)cc1C(=O)NC3Cc1ccccc1 (stereo not drawn),-2.62% (inactive)
20,COc1ccc(-n2c(SCC(=O)NC3CCCC3)nnc2-c2ccncc2)cc1,-0.49% (inactive)
21,COc1ccc(C(=O)NCC[N+](C)(C)C)cc1,-0.85% (inactive)
22,Cn1cc([N+](=O)[O-])c(C(=O)Nc2ccc3c(c2)OCCO3)n1,5.47% (inactive)

row,SMILES,activation
1,Brc1ccc(/C=N/N2CCN(C3c4ccccc4-c4ccccc43)CC2)s1,0.61% (inactive)
2,Cc1cc(OC(=O)NCCc2ccc(F)cc2)ccc1F,0.78% (inactive)
3,O=C(NCCC1=CCCCC1)c1ccc(-n2cncn2)cc1,11.6% (active)
4,CSc1ccc(C=Nn2c(-c3ccc(F)cc3)n[nH]c2=S)cc1,-2.14% (inactive)
5,Cn1c(SCC(=O)c2cccs2)nnc1-c1ccco1,1.52% (inactive)
6,CCCCCCCCN1C(=O)[C@@H](CC(=O)N2CCN(C(=O)OCC)CC2)C[C@@]2(C(=O)OC)C1=C[C@H](C1CCCC1)O[C@@H]2C,-1.38% (inactive)
7,Cc1ccc(C(=O)C2CCN(CC(=O)NCCC(C)C)CC2)cc1,-0.75% (inactive)
8,CCc1ccc(C2=CC(=O)CC(C)(C)C2=O)cc1,-0.49% (inactive)
9,O=C(O)c1ccccc1CSc1nc2ccccc2s1,10.6% (active)
10,C#CCNC(=O)C[C@H]1C[C@@]2(C(=O)OC)C(=C[C@H](C(C)C)O[C@@H]2C2CC2)N(Cc2ccco2)C1=O,0.97% (inactive)
11,COc1ccc(C(=O)NCCSc2ccccc2C)cc1,12.8% (active)
12,Cc1ccc(C(=O)NC(=S)Nc2ccccc2C)cc1,12.1% (active)
13,O=C(c1c[nH]c2ccccc12)N1CCC(Oc2cccnc2)CC1,4.09% (inactive)
14,CCOC(=O)CNC(=O)N(C)[C@H]1C[C@H]2c3[nH]c4c(-c5ccc6c(c5)OCO6)cccc4c3CCN2C(=O)[C@H]1[C@H](C)O,-1.8% (inactive)
15,Cc1ccccc1Nc1nc(N)nc(CN2CCN(c3ccccn3)CC2)n1,-1.77% (inactive)
16,Cc1ccc(C)c(NC(=O)CCS(=O)(=O)c2ccccc2)c1,-2.63% (inactive)
17,COc1ccc(CCC(C)N2CCc3ccccc3C2)cc1 (stereo not drawn),1.85% (inactive)
18,Cc1cc(NS(=O)(=O)c2ccc(NC(=O)CSc3nnc(SCc4ccc(F)cc4)s3)cc2)nc(C)n1,1.18% (inactive)
19,O=[N+]([O-])c1ccc2c(c1)C(N1CCOCC1)/C(=C/C1(O)CCCCC1)O2 (stereo not drawn),-1.36% (inactive)
20,COc1ccc(-n2c(COc3ccccc3)nnc2SCC(=O)Nc2ccc3c(c2)OCO3)cc1,-2.9% (inactive)
21,O=C(NCc1ccccc1)[C@@H]1CCCN1C(=O)[C@@H](NS(=O)(=O)c1ccc(F)cc1F)C1CCCCC1,-0.9% (inactive)
